Laboratory results taken from PubChem BioAssay (EPA / NIEHS).
Several values for one entry are separate records, joined by “and”; a condition that tells them apart may be missing. Equal values may be shown once. Inconclusive results are not listed. Where a structure was tested more than once in an assay, its records may differ in their call. Activity calls are given as the source filed them. The calls were made as follows, unless noted: active = hit-call score of the fitted dose curve at least 0.9, where 1 is the maximum; inactive = score below 0.9.

Assays:
[1] = molecular target: Estrogen-related receptor gamma (Homo sapiens) (UniProt P62508); experiment: ATG_ERRg_TRANS: Attagene TRANS-FACTORIAL HepG2 Assay for human Estrogen-Related Receptor gamma (ERRg) (AID 2282977; active = hit-call score of the fitted dose curve at least 0.9, where 1 is the maximum;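 also: hits increase reporter signal over DMSO so potencies reflect activators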); details: HepG2 Attagene TRANS reporter, ERRg transactivation
How it was run: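 Exogenous NR-Gal4 chimera activity measured as reporter transcript induction after 24 h in transiently transfected HepG2 cells. RNA reverse-transcribed, PCR-amplified, 6-FAM-labelled and resolved by capillary electrophoresis; increase over DMSO baseline.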

[2] = molecular target: Glucocorticoid receptor (Homo sapiens) (UniProt P04150); experiment: ATG_GR_TRANS: Attagene TRANS-FACTORIAL HepG2 Assay for human Glucocorticoid Receptor (GR) (AID 2282978; active = hit-call score of the fitted dose curve at least 0.9, where 1 is the maximum;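 also: activators score as hits since higher reporter transcript over DMSO is fitted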); details: HepG2 Attagene TRANS GR reporter, mRNA transcription
How it was run: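 HepG2 transient transfection, multiple reporter units, GAL4-UAS under NR-GAL4 chimera control. 24 h treatment. Reporter mRNA by RT-PCR/CE fluorescence, DMSO as negative control.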

[3] = molecular target: Bile acid receptor (Homo sapiens) (UniProt Q96RI1); experiment: ATG_FXR_TRANS: Attagene TRANS-FACTORIAL HepG2 Assay for Farnesoid X Receptor (FXR) (AID 2282979; active = hit-call score of the fitted dose curve at least 0.9, where 1 is the maximum;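 also: hits raise reporter mRNA above DMSO so AC50 marks FXR activation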); details: HepG2 Attagene TRANS FXR-GAL4 reporter transcription
How it was run: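 Read-out: fluorescent reporter transcripts quantified by capillary electrophoresis after RT-PCR of total RNA. Source cells were HepG2 transiently carrying chimeric NR-GAL4 plus GAL4-UAS reporter units, dosed 24 h. Activity fitted upward relative to DMSO baseline.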

[4] = molecular target: Hepatocyte nuclear factor 4-alpha (Homo sapiens) (UniProt P41235); experiment: ATG_HNF4a_TRANS: Attagene TRANS-FACTORIAL HepG2 Assay for human Hepatocyte Nuclear Factor 4 alpha (HNF4a) (AID 2282982; active = hit-call score of the fitted dose curve at least 0.9, where 1 is the maximum); details: HepG2 HNF4a transactivation reporter, mRNA readout
How it was run: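 Endpoint reflects transcriptional activation of a GAL4-UAS reporter by an HNF4a-GAL4 chimera in transfected HepG2 cells, 24 h post-dosing. Fluorescence from RT-PCR products separated by capillary electrophoresis; DMSO baseline.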

[5] = ATG_M_06_TRANS: Attagene TRANS-FACTORIAL HepG2 Assay for M06 Transcription Factor (Internal Marker) (AID 2282983; active = hit-call score of the fitted dose curve at least 0.9, where 1 is the maximum); details: HepG2 Attagene TRANS M06 internal marker reporter
How it was run: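 Read-out: fluorescent reporter cDNA fragments resolved by capillary electrophoresis after RT-PCR and HpaI cut. Source cells were HepG2 carrying transfected multi-reporter GAL4 constructs, dosed 24 h. Increase over DMSO control analysed.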

[6] = molecular target: Transcriptional activator Myb (Homo sapiens) (UniProt P10242); experiment: ATG_Myb_CIS: Attagene CIS-FACTORIAL HepG2 Assay for human Myeloblastosis (Myb) Proto-Oncogene Transcription Factor (AID 2282986); details: HepG2 Attagene CIS-FACTORIAL Myb reporter transcription; actives raise or lower the signal
How it was run: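 Multiplexed cis-reporter system in HepG2: transient transfection, 24 h treatment, mRNA readout by RT-PCR and capillary electrophoresis. Both increases and decreases are scored versus DMSO negative control.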

[7] = molecular target: Nuclear respiratory factor 1 (Homo sapiens) (UniProt Q16656); experiment: ATG_NRF1_CIS: Attagene CIS-FACTORIAL HepG2 Assay for human Nuclear Respiratory Factor 1 (NRF1) Orphan Gene (AID 2282987); details: HepG2 NRF1 cis-element reporter, Attagene multiplex; actives raise or lower the signal
How it was run: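 Endogenous factor activity was captured via cis-element-driven reporter transcripts in HepG2 cells. Following 24 h chemical treatment, transcripts were quantified by RT-PCR and capillary electrophoresis.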

[8] = ATG_NFI_CIS: Attagene CIS-FACTORIAL HepG2 Assay for human Nuclear Factor I (NFI) (AID 2282989); details: HepG2 cis-regulatory reporter, NFI response element transcription; actives raise or lower the signal
How it was run: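 Cells: human liver HepG2, transiently transfected with promoter-regulated reporter transcription units. Exposure 24 h. Detection: fluorescent RT-PCR products separated by capillary electrophoresis, normalised to DMSO negative control.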

[9] = molecular target: Myc proto-oncogene protein (Homo sapiens) (UniProt P01106); experiment: ATG_Myc_CIS: Attagene CIS-FACTORIAL HepG2 Assay for human Myelocytomatosis (Myc) Proto-Oncogene Transcription Factor (AID 2282990); details: HepG2, Attagene cis-reporter transcription factor activity; actives raise or lower the signal
How it was run: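 Transiently transfected HepG2 cells bearing cis-promoter reporter units for endogenous transcription factors; 24 h exposure. Reporter mRNA measured by RT-PCR, 6-FAM primer extension, HpaI cut and capillary electrophoresis; bidirectional fit relative to DMSO.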

[10] = ATG_NF_kB_CIS: Attagene CIS-FACTORIAL HepG2 Assay for human Nuclear Factor Kappa B (NF-kB) (AID 2282991); details: HepG2 Attagene cis-factorial NF-kB reporter mRNA; actives raise or lower the signal
How it was run: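 After 24 h compound incubation, transfected HepG2 cells yield total RNA; reporter cDNA is PCR-amplified, end-labelled with 6-FAM, HpaI-digested and analysed on a genetic analyser. Endogenous factor activity, DMSO-referenced bidirectional fit.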

[11] = ATG_NRF2_ARE_CIS: Attagene CIS-FACTORIAL HepG2 Assay for human Nuclear Factor Erythroid 2 Related Factor 2 (NFR2) response to Antioxidant Response Elements (ARE) (AID 2282992); details: HepG2 Attagene ARE/NRF2 reporter, transcription factor activity; actives raise or lower the signal;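 as to AC50: reporter mRNA level measured by RT-PCR and capillary electrophoresis fluorescence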
How it was run: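 Endogenous transcription factor activity in human liver HepG2 cells is tracked via a cis-element-driven reporter within a multiplexed set. mRNA induction is read by RT-PCR and capillary electrophoresis after 24 h, with DMSO as baseline.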

[12] = ATG_Oct_MLP_CIS: Attagene CIS-FACTORIAL HepG2 Assay for human Octamer-Binding Transcription Factor (Oct) (AID 2282993); details: HepG2 Attagene cis-factorial Oct reporter, mRNA; actives raise or lower the signal
How it was run: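 HepG2, transient MRTU transfection, cis promoter elements; 24 h dosing; RT-PCR/CE fluorescence read-out of reporter mRNA; fit both directions vs DMSO.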

[13] = molecular target: Cellular tumor antigen p53 (Homo sapiens) (UniProt P04637); experiment: ATG_p53_CIS: Attagene CIS-FACTORIAL HepG2 Assay for human p53 Transcription Factor (AID 2282994); details: HepG2 p53 cis-element reporter, Attagene mRNA; actives raise or lower the signal
How it was run: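 Steps: transfect HepG2 with multiplexed cis reporter constructs; dose chemicals 24 h; extract RNA, reverse-transcribe, PCR-amplify reporter sequences; FAM-label, HpaI-digest, resolve fragments by CE. Activity fitted both directions relative to DMSO.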

[14] = BSK_3C_uPAR: BioMAP Diversity Plus: 3C Assay for Urokinase-type plasminogen activator receptor (uPAR) Biomarker Activity (AID 2282998); details: BioMAP 3C HUVEC, uPAR biomarker ELISA; actives raise or lower the signal
How it was run: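 A multiplexed primary-cell system built on human umbilical vein endothelium was used, with chemical present for 24 h before reading. Cell-surface uPAR was detected by ELISA; signal change in either direction counted against DMSO.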

[15] = ATG_GAL4_TRANS: Attagene TRANS-FACTORIAL HepG2 Assay for GAL4 (Internal Marker) (AID 2282976; active = hit-call score of the fitted dose curve at least 0.9, where 1 is the maximum); details: HepG2 Attagene TRANS GAL4 internal marker reporter
How it was run: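 RT-PCR/capillary electrophoresis readout of reporter mRNA. HepG2, transient MRTU transfection (GAL4-UAS reporters), 24 h compound exposure. Background-control endpoint, positive direction vs DMSO baseline.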

[16] = ATG_M_32_TRANS: Attagene TRANS-FACTORIAL HepG2 Assay for M32 Transcription Factor (Internal Marker) (AID 2282984; active = hit-call score of the fitted dose curve at least 0.9, where 1 is the maximum;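 also: transcript level of a background control reporter unit measured by RT-PCR and capillary electrophoresis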); details: HepG2 Attagene TRANS M32 internal marker reporter
How it was run: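 Internal-marker readout from a multiplexed transcription reporter panel. HepG2 cells were transfected with GAL4-UAS reporter units, treated 24 hours, and reporter transcript levels determined by fluorescence after RT-PCR and capillary separation.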

[17] = molecular target: Nuclear receptor subfamily 4 group A member 2 (Homo sapiens) (UniProt P43354); experiment: ATG_NURR1_TRANS: Attagene TRANS-FACTORIAL HepG2 Assay for human Nuclear Receptor Related Protein 1 (NURR1) (AID 2282985; active = hit-call score of the fitted dose curve at least 0.9, where 1 is the maximum); details: HepG2 Attagene TRANS reporter, mRNA readout
How it was run: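 Endpoint: reporter mRNA increase relative to DMSO. HepG2 cells transfected with reporter units, treated 24 h; RNA processed by RT-PCR, labelling, HpaI digestion and capillary electrophoresis.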

[18] = molecular target: Oxysterols receptor LXR-beta (Homo sapiens) (UniProt P55055); experiment: ATG_LXRb_TRANS: Attagene TRANS-FACTORIAL HepG2 Assay for human Liver X Receptor beta (LXRb) (AID 2282981; active = hit-call score of the fitted dose curve at least 0.9, where 1 is the maximum); details: HepG2 Attagene TRANS GAL4-LXRb reporter, mRNA
How it was run: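 Multiplexed reporter assay, HepG2, 24 h dosing. Fluorescence of labelled RT-PCR products after capillary electrophoresis gives transcript level; positive fitting direction relative to DMSO.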

[19] = molecular target: Oxysterols receptor LXR-alpha (Homo sapiens) (UniProt Q13133); experiment: ATG_LXRa_TRANS: Attagene TRANS-FACTORIAL HepG2 Assay for human Liver X Receptor alpha (LXRa) (AID 2282980; active = hit-call score of the fitted dose curve at least 0.9, where 1 is the maximum); details: HepG2 Attagene TRANS reporter, LXRa transactivation
How it was run: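 Read-out: reporter transcript levels by RT-PCR plus capillary electrophoresis, fluorescence intensity. Transiently transfected HepG2, exogenous NR-GAL4 chimera, GAL4-UAS reporters; 24 h compound exposure. Activity = increase over DMSO negative control.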

[20] = BSK_3C_TissueFactor: BioMAP Diversity Plus: 3C Assay for Tissue Factor Biomarker Activity (AID 2282997); details: BioMAP 3C HUVEC, tissue factor biomarker readout; actives raise or lower the signal
How it was run: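 HUVEC, 3C system, 24 h post-dose; Tissue Factor by ELISA; bidirectional fit vs DMSO baseline.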

Measured: AC50

Sequence of Oxysterols receptor LXR-beta (Homo sapiens) (P55055 whole entry, looked up, the tested form may be a part): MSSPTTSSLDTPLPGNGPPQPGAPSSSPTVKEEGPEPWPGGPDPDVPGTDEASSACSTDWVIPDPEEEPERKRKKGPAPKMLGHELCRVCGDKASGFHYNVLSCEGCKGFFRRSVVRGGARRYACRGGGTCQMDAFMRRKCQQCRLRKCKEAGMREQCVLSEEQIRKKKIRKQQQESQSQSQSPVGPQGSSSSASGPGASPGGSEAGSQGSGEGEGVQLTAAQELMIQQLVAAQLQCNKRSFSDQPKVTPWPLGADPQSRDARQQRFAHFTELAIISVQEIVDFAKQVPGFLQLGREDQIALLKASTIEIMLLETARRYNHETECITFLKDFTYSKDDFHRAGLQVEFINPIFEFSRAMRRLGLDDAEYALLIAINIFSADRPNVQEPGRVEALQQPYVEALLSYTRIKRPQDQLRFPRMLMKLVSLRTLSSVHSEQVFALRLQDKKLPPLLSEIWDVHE
Sequence of Myc proto-oncogene protein (Homo sapiens) (P01106 whole entry, looked up): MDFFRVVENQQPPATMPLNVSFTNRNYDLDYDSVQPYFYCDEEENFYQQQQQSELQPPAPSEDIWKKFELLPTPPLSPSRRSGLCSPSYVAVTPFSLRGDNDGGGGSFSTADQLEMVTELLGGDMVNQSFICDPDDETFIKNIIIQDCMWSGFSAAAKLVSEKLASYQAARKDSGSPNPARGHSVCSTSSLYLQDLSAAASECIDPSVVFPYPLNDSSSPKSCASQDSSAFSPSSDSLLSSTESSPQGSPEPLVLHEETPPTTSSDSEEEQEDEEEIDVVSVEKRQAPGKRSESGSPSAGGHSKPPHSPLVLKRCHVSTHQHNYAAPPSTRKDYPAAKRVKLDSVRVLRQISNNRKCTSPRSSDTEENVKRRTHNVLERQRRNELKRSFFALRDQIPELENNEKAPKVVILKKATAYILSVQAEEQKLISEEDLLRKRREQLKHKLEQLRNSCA
Sequence of Hepatocyte nuclear factor 4-alpha (Homo sapiens) (P41235 whole entry, looked up, the tested form may be a part): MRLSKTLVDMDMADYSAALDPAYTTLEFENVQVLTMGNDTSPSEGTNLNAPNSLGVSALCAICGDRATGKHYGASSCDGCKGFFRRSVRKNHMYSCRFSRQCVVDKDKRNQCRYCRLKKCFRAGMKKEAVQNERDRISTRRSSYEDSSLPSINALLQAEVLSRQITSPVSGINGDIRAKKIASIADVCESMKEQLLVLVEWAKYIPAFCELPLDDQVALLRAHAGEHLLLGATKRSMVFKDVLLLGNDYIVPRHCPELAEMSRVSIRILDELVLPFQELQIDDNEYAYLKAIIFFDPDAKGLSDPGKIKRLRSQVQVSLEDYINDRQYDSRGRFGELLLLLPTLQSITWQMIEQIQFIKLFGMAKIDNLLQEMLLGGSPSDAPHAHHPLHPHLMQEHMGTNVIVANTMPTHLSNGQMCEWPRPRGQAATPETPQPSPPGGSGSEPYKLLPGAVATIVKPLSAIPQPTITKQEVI
Sequence of Nuclear respiratory factor 1 (Homo sapiens) (Q16656 whole entry, looked up): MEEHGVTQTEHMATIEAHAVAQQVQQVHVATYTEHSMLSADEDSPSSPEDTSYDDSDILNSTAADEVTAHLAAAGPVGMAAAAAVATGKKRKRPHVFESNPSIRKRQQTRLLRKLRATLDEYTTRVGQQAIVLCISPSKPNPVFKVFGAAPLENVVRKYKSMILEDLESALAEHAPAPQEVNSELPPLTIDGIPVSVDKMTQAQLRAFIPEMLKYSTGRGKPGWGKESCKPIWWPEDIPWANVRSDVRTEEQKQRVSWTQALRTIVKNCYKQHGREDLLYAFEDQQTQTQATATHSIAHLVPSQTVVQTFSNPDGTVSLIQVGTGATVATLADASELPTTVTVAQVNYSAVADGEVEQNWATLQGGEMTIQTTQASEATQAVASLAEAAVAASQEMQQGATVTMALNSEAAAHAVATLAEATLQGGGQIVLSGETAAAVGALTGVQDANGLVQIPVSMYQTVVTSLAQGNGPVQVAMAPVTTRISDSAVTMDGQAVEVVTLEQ
Sequence of Transcriptional activator Myb (Homo sapiens) (P10242 whole entry, looked up): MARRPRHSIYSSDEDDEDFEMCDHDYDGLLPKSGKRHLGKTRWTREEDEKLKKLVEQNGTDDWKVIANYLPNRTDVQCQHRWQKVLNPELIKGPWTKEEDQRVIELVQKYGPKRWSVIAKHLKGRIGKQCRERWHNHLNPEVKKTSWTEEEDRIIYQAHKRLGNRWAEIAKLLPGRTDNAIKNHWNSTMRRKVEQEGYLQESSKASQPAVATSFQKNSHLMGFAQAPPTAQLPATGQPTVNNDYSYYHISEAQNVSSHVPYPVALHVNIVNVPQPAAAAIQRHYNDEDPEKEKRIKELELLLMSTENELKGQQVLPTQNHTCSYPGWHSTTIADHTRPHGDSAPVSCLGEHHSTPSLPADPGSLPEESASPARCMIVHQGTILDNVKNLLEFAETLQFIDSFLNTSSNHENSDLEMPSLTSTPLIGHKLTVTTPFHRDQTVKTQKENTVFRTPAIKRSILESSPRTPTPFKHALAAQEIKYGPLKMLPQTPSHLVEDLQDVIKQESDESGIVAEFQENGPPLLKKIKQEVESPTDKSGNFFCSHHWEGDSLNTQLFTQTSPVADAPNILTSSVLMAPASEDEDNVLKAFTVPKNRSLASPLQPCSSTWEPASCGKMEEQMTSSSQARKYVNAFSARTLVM
Sequence of Cellular tumor antigen p53 (Homo sapiens) (P04637 whole entry, looked up, the tested form may be a part): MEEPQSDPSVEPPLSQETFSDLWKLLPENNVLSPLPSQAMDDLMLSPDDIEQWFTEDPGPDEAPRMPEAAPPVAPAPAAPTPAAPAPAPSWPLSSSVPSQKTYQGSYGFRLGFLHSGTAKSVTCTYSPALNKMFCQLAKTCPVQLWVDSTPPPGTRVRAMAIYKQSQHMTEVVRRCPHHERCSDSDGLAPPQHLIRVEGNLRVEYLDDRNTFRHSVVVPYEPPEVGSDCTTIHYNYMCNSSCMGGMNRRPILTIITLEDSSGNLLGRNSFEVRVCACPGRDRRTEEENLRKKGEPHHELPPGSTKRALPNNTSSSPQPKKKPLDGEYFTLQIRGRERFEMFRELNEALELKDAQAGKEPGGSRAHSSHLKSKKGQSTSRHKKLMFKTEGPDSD
Sequence of Bile acid receptor (Homo sapiens) (Q96RI1 whole entry, looked up, the tested form may be a part): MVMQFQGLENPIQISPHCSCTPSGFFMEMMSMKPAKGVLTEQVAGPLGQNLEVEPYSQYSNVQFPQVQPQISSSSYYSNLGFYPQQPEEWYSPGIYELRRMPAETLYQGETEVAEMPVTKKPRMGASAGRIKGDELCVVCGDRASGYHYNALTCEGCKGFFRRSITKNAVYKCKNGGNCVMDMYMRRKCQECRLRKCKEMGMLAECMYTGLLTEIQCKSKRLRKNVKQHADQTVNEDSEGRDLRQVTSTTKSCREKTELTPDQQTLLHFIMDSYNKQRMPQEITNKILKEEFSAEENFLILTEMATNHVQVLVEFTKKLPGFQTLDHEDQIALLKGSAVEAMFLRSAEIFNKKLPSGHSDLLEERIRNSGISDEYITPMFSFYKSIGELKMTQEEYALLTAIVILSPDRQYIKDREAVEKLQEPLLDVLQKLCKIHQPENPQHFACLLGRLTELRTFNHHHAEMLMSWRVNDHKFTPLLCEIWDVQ
Sequence of Estrogen-related receptor gamma (Homo sapiens) (P62508 whole entry, looked up, the tested form may be a part): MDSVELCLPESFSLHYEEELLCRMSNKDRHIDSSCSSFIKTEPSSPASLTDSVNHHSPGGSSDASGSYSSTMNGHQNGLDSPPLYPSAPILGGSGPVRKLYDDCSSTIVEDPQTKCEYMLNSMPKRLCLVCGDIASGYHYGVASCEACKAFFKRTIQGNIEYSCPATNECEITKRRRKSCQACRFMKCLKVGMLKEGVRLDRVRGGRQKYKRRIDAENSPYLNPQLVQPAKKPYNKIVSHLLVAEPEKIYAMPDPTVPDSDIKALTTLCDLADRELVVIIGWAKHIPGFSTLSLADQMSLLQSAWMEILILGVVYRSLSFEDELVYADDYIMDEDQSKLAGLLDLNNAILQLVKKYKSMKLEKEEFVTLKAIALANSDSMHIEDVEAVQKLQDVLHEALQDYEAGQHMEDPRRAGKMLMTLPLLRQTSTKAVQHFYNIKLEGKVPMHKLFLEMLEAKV
Sequence of Nuclear receptor subfamily 4 group A member 2 (Homo sapiens) (P43354 whole entry, looked up): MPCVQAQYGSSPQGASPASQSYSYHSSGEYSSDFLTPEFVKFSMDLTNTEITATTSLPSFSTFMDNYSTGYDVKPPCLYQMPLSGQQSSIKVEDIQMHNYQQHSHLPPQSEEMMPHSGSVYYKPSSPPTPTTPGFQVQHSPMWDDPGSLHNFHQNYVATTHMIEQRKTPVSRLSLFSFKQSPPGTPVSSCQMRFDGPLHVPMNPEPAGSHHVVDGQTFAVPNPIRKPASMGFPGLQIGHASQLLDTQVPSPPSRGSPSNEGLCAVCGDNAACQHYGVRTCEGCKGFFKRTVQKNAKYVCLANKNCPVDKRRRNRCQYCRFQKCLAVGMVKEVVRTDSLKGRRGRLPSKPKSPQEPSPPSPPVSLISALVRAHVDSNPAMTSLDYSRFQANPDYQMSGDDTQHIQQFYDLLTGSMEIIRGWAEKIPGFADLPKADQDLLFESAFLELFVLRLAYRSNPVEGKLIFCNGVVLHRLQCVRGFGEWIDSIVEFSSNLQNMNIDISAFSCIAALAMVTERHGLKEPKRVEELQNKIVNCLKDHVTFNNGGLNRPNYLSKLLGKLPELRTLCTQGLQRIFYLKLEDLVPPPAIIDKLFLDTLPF
Sequence of Oxysterols receptor LXR-alpha (Homo sapiens) (Q13133 whole entry, looked up, the tested form may be a part): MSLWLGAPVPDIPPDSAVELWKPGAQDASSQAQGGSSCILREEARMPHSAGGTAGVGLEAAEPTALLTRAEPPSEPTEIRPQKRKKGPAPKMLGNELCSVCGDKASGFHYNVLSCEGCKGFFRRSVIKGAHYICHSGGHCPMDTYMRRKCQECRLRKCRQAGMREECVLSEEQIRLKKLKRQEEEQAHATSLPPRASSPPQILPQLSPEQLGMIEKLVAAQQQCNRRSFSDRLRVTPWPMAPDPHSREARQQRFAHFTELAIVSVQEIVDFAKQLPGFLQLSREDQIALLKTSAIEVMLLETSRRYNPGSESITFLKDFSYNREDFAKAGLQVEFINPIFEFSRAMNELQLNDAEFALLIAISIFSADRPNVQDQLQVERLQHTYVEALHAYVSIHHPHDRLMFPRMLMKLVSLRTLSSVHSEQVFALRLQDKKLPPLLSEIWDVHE

CCc1ccc(C(=O)NN(C(=O)c2cc(C)cc(C)c2)C(C)(C)C)cc1
inactive: [1] | [2] | [3] | [4] | [5] | [6] | [7] | [8] | [9] | [12] | [13]
active: [10] 9.92 µM | [11] 9.92 µM | [14] 20 µM

O=C(O)C(F)(F)C(F)(F)C(F)(F)C(F)(F)C(F)(F)C(F)(F)C(F)(F)F
active: [11] 84.7 µM [middle of 4 runs] | [14] 1.51 µM
inactive: [15] | [5] | [16] | [17] | [6] | [7] | [8] | [9] | [10] | [12] | [13] | [14]

CCOc1nc(NC)nc(NC(=O)NS(=O)(=O)c2ccccc2C(=O)OC)n1
inactive: [1] | [2] | [3] | [18] | [6] | [7] | [8] | [9] | [10] | [11] | [12] | [13] | [14]

CC(C)OC(=O)Nc1cccc(Cl)c1
inactive: [1] | [19] | [18] | [4] | [5] | [16] | [17] | [6] | [7] | [8] | [9] | [10] | [13] | [14]
active: [11] 21 µM | [12] 39.4 µM

CCCN(CCOc1c(Cl)cc(Cl)cc1Cl)C(=O)n1ccnc1
active: [11] 4.52 µM | [12] 11.1 µM
inactive: [15] | [1] | [3] | [18] | [4] | [5] | [16] | [17] | [6] | [7] | [8] | [9] | [11] | [12] | [13] | [20] | [14]

CCS(=O)(=O)c1cccnc1S(=O)(=O)NC(=O)Nc1nc(OC)cc(OC)n1
active: [11] 17.6 µM and 19.1 µM
inactive: [1] | [2] | [3] | [18] | [4] | [5] | [16] | [17] | [6] | [7] | [8] | [9] | [10] | [12] | [13] | [14]
